Among all 290,000 compounds or so, about 11,000 (3.8%) were called active. The sample holds actives, similar compounds and a random draw of the others, so the mix is not that of the screen.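 Rule for the calls: active = mean replicate inhibition above about 79%, with every replicate also reaching it (limit read from the data); inconclusive = only one of the two criteria met; inactive = mean below limit and not every replicate reaching it.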
Each compound was assayed against FAD-linked sulfhydryl oxidase ALR (Homo sapiens) (UniProt P55789) (assay: ALR-catalysed DTT oxidation blockers – biochemical, H2O2 detection, HRP-luminol luminescence, single point, primary screen (AID 485317)). Conditions: purified ALR, hits give high values, concentration not given here.
Sequence of FAD-linked sulfhydryl oxidase ALR (Homo sapiens) (P55789 whole entry, looked up): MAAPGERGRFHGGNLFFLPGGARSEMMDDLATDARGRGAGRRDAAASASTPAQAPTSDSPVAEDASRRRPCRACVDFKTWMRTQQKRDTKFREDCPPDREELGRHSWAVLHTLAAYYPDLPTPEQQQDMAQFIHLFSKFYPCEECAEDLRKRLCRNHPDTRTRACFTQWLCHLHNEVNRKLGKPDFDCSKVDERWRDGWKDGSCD

| SMILES | inhibition |
| --- | --- |
| O=C(COC(=O)CN1C(=O)C2CCCCC2C1=O)Nc1ccc(F)c(F)c1F (configuration not stated) | -5.29% (inactive) |
| C[C@@H]1CN([C@@H](C)CO)C(=O)c2cccc(NS(=O)(=O)c3ccc(F)cc3)c2O[C@H]1CN(C)C(=O)NC1CCCCC1 | -2.04% (inactive) |
| CCCC(O)(c1ccc(OC)cc1)C(CN(C)C)c1ccccc1 (configuration not stated) | 98.6% (active) |
| CCOc1cc(-c2cc(-c3ccc(OC)cc3)nc(N)c2C#N)ccc1O | 41.9% (inactive) |
| CC(NC(=O)c1cccc(S(=O)(=O)N2CCc3ccccc3C2)c1)c1ccco1 (configuration not stated) | -3.35% (inactive) |
| Cc1ccc(C)c(S(=O)(=O)N2CCN(c3ncnc4sccc34)CC2)c1 | -13.7% (inactive) |
| CCN1C(=O)c2cccc3c(N)ccc1c23 | 99.2% (active) |
| Cn1cncc1C#Cc1c(-c2ccsc2)sc2ccccc12 | 1.87% (inactive) |
| CC1(C)CC(=O)C=C(c2cccc3c2Oc2ccccc2S3)C1 | -3.51% (inactive) |
| C=CCn1c(CNC(=O)c2ccco2)nnc1SCC(=O)c1ccc(OC)cc1 | 29.4% (inactive) |
| COc1ccccc1-c1oc2ccccc2c1C#CCCCCO | -1.62% (inactive) |
| COc1cc(-c2n[nH]c(=S)n2Cc2ccccc2)cc(OC)c1OC | 68.8% (inactive) |
| CCC(=O)c1ccc(OCC(=O)Nc2ccc(N3CCCCC3)cc2)cc1 | -9.1% (inactive) |
| Cc1ccc(S(=O)(=O)N2CCN(C(=O)Cn3c(=O)cnc4ccccc43)CC2)c(C)c1 | -23.6% (inactive) |
| Cc1ccc(OCc2cc(C(=O)N(C)CCn3ccnc3C)no2)cc1C | -0.532% (inactive) |
| O=C(CSC1CC(=O)N(CCc2ccccc2)C1=O)Nc1ccc(Cl)cc1 (configuration not stated) | 93.5% (active) |
| CC(=O)N1CCc2c(sc(NC(=O)CCS(=O)(=O)c3ccc(C)cc3)c2C(N)=O)C1 | -33.3% (inactive) |
| OCCn1c(-c2ccccc2)csc1=Nc1ccccc1 | 99% (active) |
| O=C(CN1CCOc2ccccc21)N1CCC(Cc2ccccc2)CC1 | 98.1% (active) |
| CCC(CC)c1nnc(NC(=O)C2=COCCO2)s1 | 2.79% (inactive) |
| Cc1ccc(OCc2nc3ccccc3n2C)cc1 | -6.95% (inactive) |
| Cc1ccc(NC(=O)CSc2sc3c(O)cc(=O)[nH]c3c2C#N)cc1C | 98.4% (active) |
| CC/C(C)=N/Nc1nc2sc3c(c2c(=O)[nH]1)CC(C)(C)OC3 | 15.5% (inactive) |

| SMILES | inhibition |
| --- | --- |
| CCOC(=O)Cc1csc(NC(=O)CSc2nc(C)cc(=O)[nH]2)n1 | 98.7% (active) |
| CN(/N=C/c1ccccc1)C(=S)c1ccccc1 | 12.2% (inactive) |
| Cc1nn(-c2ccccc2)nc1C(=O)OCC(=O)N1CCCCC1C (configuration not stated) | 0.513% (inactive) |
| COc1cc(/C=C/C(=O)OCC(=O)NC2CC2)cc(OC)c1OC | -0.461% (inactive) |
| O=c1c2ccccc2ccc2ccc(P(=O)(O)O)cc12 | -13.1% (inactive) |
| O=c1cc(CCl)nc2scc(-c3ccccc3)n12 | 60.8% (inactive) |
| COc1ccc(-c2csc(Nc3ccccn3)n2)cc1 | 32.2% (inactive) |
| CC(=O)c1c(C)[nH]c(C(=O)COC(=O)c2cccs2)c1C | -7.6% (inactive) |
| O=C(CSC1=Nc2ccccc2C2=NC(c3ccccc3)C(=O)N12)NCC1CCCO1 (configuration not stated) | -17.3% (inactive) |
| COc1cc(C(=O)NCc2nnc(SCC(=O)c3ccc(Cl)cc3)o2)cc(OC)c1OC | -31.3% (inactive) |
| O=C(NCCc1ccc(C(F)(F)F)cc1)c1ccc2c(c1)OCO2 | -2.72% (inactive) |
| Nc1nc(SCC(=O)NNc2c(Cl)cc(Cl)cc2Cl)n[nH]1 | 95.6% (active) |
| CC1CCCCC1NC(=O)/C(C#N)=C/C=C/c1ccccc1[N+](=O)[O-] (configuration not stated) | 97.6% (active) |
| CC1CCN(C(=O)CCNC(=O)c2ccccc2)CC1 | 0.139% (inactive) |
| O=C(NCc1ccc(Cl)cc1)C(=O)NCC1CCCN1S(=O)(=O)c1cccs1 (configuration not stated) | -0.71% (inactive) |
| Cc1cc(C)cc(NC(=O)C2CCCN2S(=O)(=O)c2cccc3cccnc23)c1 (configuration not stated) | -0.666% (inactive) |
| C=Cn1c(C(=O)O)ccc1-c1ccc(OC)cc1 | 6.07% (inactive) |
| CN(C)C(=O)CSc1n[nH]c(-c2ccco2)n1 | -5.75% (inactive) |
| CN(CC(=O)Nc1ccc(OC(F)F)cc1)S(=O)(=O)/C=C/c1ccccc1 | 0.776% (inactive) |
| COC(=O)c1ccc(COc2ccc(/C=N/NC(=O)C(=O)Nc3ccc(OC)cc3)cc2OC)o1 | -5.05% (inactive) |
| COc1ccc(C(=O)/C=C/c2ccc(-c3ccccc3)cc2)cc1CSCC(=O)O | 99.2% (active) |
| COc1ccc(OCCNC(=O)c2cc(C3CC3)nc3c2cnn3C(C)C)cc1 | -7.42% (inactive) |
| CCOc1ccc(-n2c(SCC(=O)Nc3cc(C(=O)O)ccc3Cl)nc3ccccc3c2=O)cc1 | -3.41% (inactive) |

| SMILES | inhibition |
| --- | --- |
| Cc1ccc(S(=O)(=O)N(C)c2ccc(OCC(=O)OCC(=O)N(CC#N)c3ccccc3)cc2)cc1 | -18.6% (inactive) |
| CN(C)C(=O)N=NC(=O)N(C)C | -21.7% (inactive) |
| CN1C(=O)/C(=C/c2ccco2)SC1=Nc1cccc(C(=O)O)c1 | 1.79% (inactive) |
| CC(=O)Nc1cccc(-c2nc3ccccc3s2)c1C | -21% (inactive) |
| CCN(CC)c1ccc(/C=N/NC(=O)CNC(=O)c2cccnc2)cc1 | 98.6% (active) |
| CCOC(=O)c1ccccc1NC(=O)CSc1nc2ccccc2c(=O)[nH]1 | -0.524% (inactive) |
| O=C(NCCCN1CCOCC1)c1cnn2c(-c3ccccc3)cc(-c3ccccc3)nc12 | 94.1% (active) |
| O=c1oc2ccc(C#CC3(O)CCCCC3)cc2cc1-n1cc(-c2ccsc2)nn1 | -6.77% (inactive) |
| C=CCC[C@H](Cc1ccc(F)cc1)C(=O)OC[C@H](C)NC(=O)[C@H](CC=C)CC(=O)N(CCO)Cc1ccccc1 | 2.24% (inactive) |
| O=C(NCc1ccccc1CN1CCCC1)c1cccc(S(=O)(=O)Nc2ccc(F)cc2)c1 | -1.54% (inactive) |
| O=C(N/N=C/c1cc(Br)c(O)c([N+](=O)[O-])c1)C(O)(c1ccccc1)c1ccccc1 | 14% (inactive) |
| S=C(NCCc1ccccc1)Nc1ccccc1 | 12.6% (inactive) |
| CCN(CC(=O)Nc1ccc(NC(C)=O)cc1)C(=O)CSC(=S)N1CCCC1 | -0.0599% (inactive) |
| CCOC(=O)N1CCN(C(=O)CSc2nc(=O)n3cccc(C)c3n2)CC1 | 1.32% (inactive) |
| CCOC(=O)CSC1=C(C#N)C(c2ccco2)C(C(=O)OCc2ccccc2)=C(C)N1 (configuration not stated) | -2.61% (inactive) |
| COc1cc(CC(=O)Nc2nc(-c3ccc(F)c(F)c3)cs2)cc(OC)c1OC | 0.225% (inactive) |
| COc1ccc(NC(=O)Nc2ccc3c(c2)C(=O)N([C@H](C)CO)C[C@H](C)[C@@H](CN(C)C(=O)Nc2ccc4c(c2)OCO4)O3)cc1 | -7.46% (inactive) |
| COc1ccccc1N1CCN(CC(=O)Nc2ccnn2C2CCCC2)CC1 | 21.7% (inactive) |
| CC(C)CC(CC(C)C)=NNC(=O)c1ccc(CSc2nncn2C)cc1 | 98.2% (active) |
| O=C(NCCCN1CCOCC1)c1ccccc1NS(=O)(=O)c1ccc(F)cc1 | -11.8% (inactive) |
| COc1cccc(C(=O)CC(=O)C(=O)Nc2ccc([N+](=O)[O-])cc2C)c1 | 7.39% (inactive) |
| COc1ccc(C2NC(=O)c3ccccc3N2)cc1 (configuration not stated) | 0.0966% (inactive) |
| Cc1ccc(C2CC(=O)NC(SCC(=O)OCc3ccccc3)=C2C#N)o1 (configuration not stated) | 98.4% (active) |

| SMILES | inhibition |
| --- | --- |
| O=C(C[C@H]1C/C=C\C[C@@H](NC(=O)OCC2c3ccccc3-c3ccccc32)C(=O)O[C@@H](c2ccccc2)CNC1=O)N[C@H](CO)Cc1ccccc1 | 0.728% (inactive) |
| COc1ccc(C2=NOC(Cn3nc(C(=O)NCc4ccc5c(c4)OCO5)cc3-c3ccccc3)C2)cc1 (configuration not stated) | -0.145% (inactive) |
| COc1cccc(NC(=O)COc2cccnc2[N+](=O)[O-])c1 | -5.23% (inactive) |
| COc1cccc(NC(=O)CN(C)C(=O)CSC(=S)N2CCCC2)c1 | -14.6% (inactive) |
| O=C(COC(=O)c1ccc2ncsc2c1)Nc1ccc(Cl)cc1 | 16% (inactive) |
| CC(C)(C)c1ccc(OC2=CS(=O)(=O)c3ccccc32)cc1 | 4.58% (inactive) |
| Cc1cc(C)c(OCC(=O)N/N=C/c2ccco2)c(C)c1 | -5.47% (inactive) |
| CC(=O)NC12CC3CC(C1)CC(C(=O)N1CCN(C(=O)c4ccco4)CC1)(C3)C2 | -2.95% (inactive) |
| C=CCC(NCCCO)c1cccc(OC)c1OC (configuration not stated) | 99.7% (active) |
| O=C1CC(NNc2ccccc2)C(=O)N1c1cccc(Cl)c1 (configuration not stated) | 98% (active) |
| COc1cccc2sc3cc(NCC[C@@H]4CCCN4C)ccc3c(=O)c12 | -1.66% (inactive) |
| Cn1c(-c2sccc2OCc2cccc(C(F)(F)F)c2)n[nH]c1=S | 1.68% (inactive) |
| Cc1cccc(-c2nc(CS(=O)CC(=O)NC(C)CCc3ccccc3)c(C)o2)c1 (configuration not stated) | 92% (active) |
| Cc1cccc(NC(=O)c2ccc(S(=O)(=O)N(C)c3ccccc3)cc2)n1 | -13.4% (inactive) |
| C=CCn1c(SCC(=O)NC(=O)Cc2ccccc2)nc2ccccc2c1=O | -2.51% (inactive) |
| O=C(N[C@@H](Cc1ccccc1)C(=O)OCc1ccccc1)c1nc[nH]c1C(=O)NC1CCNCC1 | 63.1% (inactive) |
| O=C(c1cc(-c2ccc(O)cc2)on1)N1CCOCC1 | 99% (active) |
| O=C(COC(=O)c1ccc2c(c1)OCCO2)NCc1ccccc1Cl | 1.29% (inactive) |
| COc1cc(C(=O)NCc2ccncc2)cc(Br)c1OCc1ccccc1 | -6.06% (inactive) |
| O=C(CC1SC(N2CCOCC2)=NC1=O)Nc1ccccc1F (configuration not stated) | -2.71% (inactive) |
| O=C(NCC1CCCO1)c1cc2c([nH]c3ccccc32)c(-c2ccc(F)cc2)n1 (configuration not stated) | 96.9% (active) |
| COc1ccc2c(c1)C=CC1(O2)N(CCO)c2ccccc2C1(C)C (configuration not stated) | -8.22% (inactive) |
| c1ccc(Nc2nc(N3CCOCC3)c3ccccc3n2)cc1 | 48.8% (inactive) |
